This is an account of results in PubChem BioAssay.

Unmarked numbers belong to inactive results. The source made the active and inactive calls. Rule as the data show it: active = inhibition above about 30%; inactive = the rest.

A short description of this assay: growth suppression of yeast trafficking mutant, preliminary HTS, modulators of trafficking downstream of Golgi apparatus project, 1536-format plate, OD 615 nm (AID 637). To be noted: yeast transport mutant growth, absorbance 615 nm, 18 h; active compounds read high.
A word on the inhibition: it is the change of the read-out against control, counted positive when it falls. For the compound `O=C1OCCC1NC1=NCCC1` (stereo not given), the inhibition was -5.41%. As for `CN1C(=O)N(C)C(=O)C2(Cc3ccccc3N3CCOCC32)C1=O` (stereo not given), the inhibition was -2.86%. Then `O=c1[nH]c(=O)n(Cc2ccco2)c(O)c1C=NCCCn1ccnc1`, with -3.33%; and `CC1CCC(C(=O)NC(C(=O)N2CCC3(CC2)OCCO3)C(C)C)CC1` (stereo not given), with -5.25%.

In the case of `COc1ccccc1N1CCN(Cc2cccc(OC)c2O)CC1`, the inhibition is 5.25%. For `O=C1CC(c2ccccc2)CC(O)=C1C=NCCN1CCN(C(=O)Cc2ccccc2)CC1` (stereo not given), the inhibition is 11.5%. With `OCCOCC#CCN1CCOCC1`, the inhibition was 1.31%. With `NC(=O)CSP(=O)(c1ccccc1)c1ccccc1` the figure was -2.9%; with `CC1(C)C(c2ccccc2)=NC(c2cccnc2)N1O` (stereo not given), 5.74%. Then `CCCCCCC(N)CC(=O)O` (stereo not given), with -8.17%; and `CCN(CC)CCN=Cc1c(O)n(CCC2=CCCCC2)c(=O)[nH]c1=O`, with -4.29%; and `CCN1c2nc3c(C)cccn3c(=O)c2CC2(C(=O)N(C)C(=O)N(C)C2=O)C1C` (stereo not given), with -2.13%. Then `C=CCn1c(O)c(C=NCCN(C)C)c(=O)[nH]c1=O`, with -0.98%; and `Cc1ccccc1NC1=NCCCS1`, with -0.67%. In the case of `CN1CCC(N(C)c2ncnc3ccc(Br)cc23)CC1`, the inhibition is 0.79%. With `O=c1[nH]c(=O)n(Cc2ccccc2)c(O)c1C=NCCCO` the figure was -0.65%. For `O=C1CC(N2CCC(n3c(=O)[nH]c4ccccc43)CC2)C(=O)N1c1ccc(F)cc1` (stereo not given), the inhibition was -6.5%. As for `Cc1cc(NC(=O)COC(=O)c2c(C)nn(Cc3ccccc3)c2Cl)no1`, the inhibition is -8.03%. With `CN(C)c1cc(N)c2c(n1)CCC2` (tested in a mixture with another compound) the figure was -5.17%; with `c1ccc(C2CC3CC(c4ccco4)N2O3)cc1` (stereo not given), -7.74%; with `c1cncc(CNC2=NCCCCC2)c1`, -4.92%. Regarding `C=CCn1c(O)c(C(C)=NCc2cccnc2)c(=O)[nH]c1=O`, the inhibition is -1.33%. Turning to `NCCc1ccc(O)cc1`, the inhibition was -21.1%. Then `COc1ccc(C(=O)C(C)(C)NO)cc1`, with 0.48%. Then `CCOC(=O)c1cccc([P+](=O)O)c1`, with -9.03%; and `O=C(CCCOc1ccc(Cl)cc1Cl)N1CCC2(CC1)OCCO2`, with -2%; and `CCCCOc1ccc(CN2CCN(CCO)CC2)cc1`, with -1.64%. In the case of `CSc1ccc(CNC2CN3CCC2CC3)cc1` (stereo not given), the inhibition was -3.77%. With `CCCCn1c(O)c(C(C)=NCCc2ccccc2)c(=O)[nH]c1=O` the figure was 9.51%; with `O=C(c1sc2ccccc2c1Cl)N1CCC2(CC1)OCCO2`, -7.5%. As to `N#Cc1ccccc1Cn1cc(C(=O)c2ccco2)c2ccccc21`, the inhibition was 14.5%. In the case of `COc1ccc(CC2C(=O)NC(=O)NC2=O)c(OC)c1`, the inhibition was -1.75%. For `CCCCn1c(O)c(C(CC)=Nc2cccc(C(=O)O)c2)c(=O)[nH]c1=O`, the inhibition was -4.13%. As for `COc1cc(C2NCc3ccccc3-n3cccc32)ccc1O` (stereo not given), the inhibition is -1.27%.

`Cc1ccc(CS(=O)(=O)CCC(=O)N2CCC3(CC2)OCCO3)cc1`: the inhibition is -0.82%.

On to `COc1cc(/C=N/n2cnnc2)ccc1OC(=O)N(C)C`, for which the inhibition is -2.06%.

For `CC#CP(=O)(OCC)C(O)(c1ccccc1)C(F)(F)F` (stereo not given), the inhibition is 2.13%. Consider `CCOC(=O)C(O)(c1ccc(N(CC)C(=O)OC)cc1)C(F)(F)F` (stereo not given), for which the inhibition is 5.74%.

In the case of `CC(C)(C)C(O)C(Oc1ccc(Cl)cc1)n1cncn1` (stereo not given), the inhibition was 94% (active). With `COC(=O)c1c(C)n(Cc2ccc3c(c2)OCO3)c2ccc(O)cc12` the figure was -1.94%.
